Gli-Sufu antag: blocks Gli-Sufu signaling in a luciferase reporter. Sufu-KO-LIGHT fibroblasts, Gli luciferase reporter luminescence. hit rate 0.74% among 340,000. inhibition, % at 5 µM;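 active means inhibition above about 55%, limit read from the data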;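 further: 0% = DMSO-treated cells and 100% = wells with medium but no cells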
697 NFkB inh: inhibitors of the PMA/ionomycin-induced NF-kB reporter in 697 B cells; 697 B-cell NF-kB luciferase reporter, 16 h; inhibition, % at 4 µM; hit rate 0.33% among 330,000; AID 435022; in the data active means inhibition above about 35%
Jurkat NFkB inh: lowers PMA/ionomycin-induced NF-kB signal in Jurkat cells | PMA/ionomycin-induced NF-kB luciferase reporter, luminescence | inhibition, % at 4 µM | hit rate 0.53% among 330,000 | AID 435003; in the data active means inhibition above about 50%
Beta cell apopt: beta cell apoptosis inhibition; INS-1E cytokine-induced death, ATP luminescence, 48 h; percent of positive-control rescue, neutral wells zero; protection from apoptosis, % (no concentration beside the values); hit rate 0.8% among 300,000; AID 435005;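 active means Every replicate reaches about 75%, or at least half do and their mean reaches it too, limit read from the data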;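 further: 0% = cytokine-treated negative control wells and 100% = positive control rescue; higher means more ATP so stronger rescue from cytokine killing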
CSC inhib: blocks cancer stem cells; cancer stem cell-like cells viability, luminescence; inhibition, % at 7.5 µM; hit rate 1.1% among 300,000; in the data active means inhibition above about 75%; tested in HMLE shEcad cells
Mdm2 MdmX PPI: inhibitors of human Mdm2/MdmX interaction; AID 485346; inhibition, % at 8 µM; SaOS-2 split-luciferase Mdm2/MdmX complementation, luminescence; O15151+Q00987; hit rate 3% among 330,000;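 active means inhibition of at least 50% at 8 µM in the primary screen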
Target sequence (O15151 whole entry, looked up): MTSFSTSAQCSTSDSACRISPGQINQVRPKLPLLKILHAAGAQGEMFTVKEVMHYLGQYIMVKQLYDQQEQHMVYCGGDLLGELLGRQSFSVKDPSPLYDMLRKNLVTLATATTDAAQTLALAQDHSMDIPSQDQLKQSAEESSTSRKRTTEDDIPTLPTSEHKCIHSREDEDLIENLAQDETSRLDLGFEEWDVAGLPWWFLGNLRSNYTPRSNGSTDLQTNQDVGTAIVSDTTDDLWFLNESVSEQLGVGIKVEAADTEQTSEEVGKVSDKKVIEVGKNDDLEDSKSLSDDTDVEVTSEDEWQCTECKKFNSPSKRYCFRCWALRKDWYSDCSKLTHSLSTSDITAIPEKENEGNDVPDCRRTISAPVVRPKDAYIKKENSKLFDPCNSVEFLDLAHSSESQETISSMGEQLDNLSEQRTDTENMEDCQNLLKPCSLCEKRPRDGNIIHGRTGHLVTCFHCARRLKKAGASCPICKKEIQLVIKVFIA
Target sequence (Q00987 whole entry, looked up): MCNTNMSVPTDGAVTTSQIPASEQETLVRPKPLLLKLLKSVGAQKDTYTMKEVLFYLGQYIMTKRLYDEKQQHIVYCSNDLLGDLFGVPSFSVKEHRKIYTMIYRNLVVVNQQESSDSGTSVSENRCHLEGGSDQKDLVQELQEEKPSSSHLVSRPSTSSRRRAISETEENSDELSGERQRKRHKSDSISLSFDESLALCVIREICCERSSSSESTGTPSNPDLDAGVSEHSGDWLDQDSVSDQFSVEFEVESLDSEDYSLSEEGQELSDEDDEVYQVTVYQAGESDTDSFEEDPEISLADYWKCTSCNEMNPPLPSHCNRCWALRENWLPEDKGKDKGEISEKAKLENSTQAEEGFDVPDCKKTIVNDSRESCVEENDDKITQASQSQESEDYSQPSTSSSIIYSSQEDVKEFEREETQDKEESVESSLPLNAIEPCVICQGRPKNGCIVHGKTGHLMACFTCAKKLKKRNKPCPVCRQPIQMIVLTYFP
Gli-Sufu confirm: confirmation of Gli-SUFU pathway antagonists; shares compounds with Gli-Sufu antag; Sufu-KO-LIGHT cells, Gli luciferase reporter, luminescence; inhibition, % at 5 µM; hit rate 40% among 2,500; AID 602428;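 active means mean inhibition at 5 µM reaching about 45%, limit read from the data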;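 further: plate controls were DMSO-treated cells for no effect and wells lacking cells for full effect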
Gli cytotox: cytotoxic in Gli-SUFU antagonist counter-screen. shares compounds with Gli-Sufu antag. Sufu-KO-LIGHT cells cytotoxicity, ATP luminescence. cytotoxicity, % at 5 µM. hit rate 32% among 2,500. AID 651994;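 active means mean cytotoxicity at 5 µM above about 25%, limit read from the data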;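 further: cells exposed to compound overnight for roughly 16 to 18 hours; plate controls were DMSO wells with cells for no effect and medium without cells for full effect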
Wnt3a counter: Wnt3a reporter inhibition counter-screen; inhibition, % at 6.25 µM; shares compounds with Gli-Sufu antag; Wnt-LIGHT cells, Wnt3a-driven luciferase reporter, luminescence; hit rate 20% among 2,500;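 active means mean inhibition above about 25%, limit read from the data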
Starred values were filed as active, the others as inactive; x = no result given. Sampled rows, rich in hits. Any-hit rate of the full collection: about 4.5%.

SMILES	Gli-Sufu antag	697 NFkB inh	Jurkat NFkB inh	Beta cell apopt	CSC inhib	Mdm2 MdmX PPI	Gli-Sufu confirm	Gli cytotox	Wnt3a counter
CCOc1ccccc1NC(=O)COC(=O)c1c(CC)noc1C	67*	5	-7	x	x	-13	24	9	1
COc1ccc(CC(=O)N2CCN(c3ccccc3OC)CC2)cc1OC	16	6	3	x	-7	-13	x	x	x
CCOC(=O)c1c(C2COc3ccccc3O2)csc1N (stereo not given)	55	-19	-10	-8	14	3	13	29*	-19
O=C(Nc1nncs1)c1cc2c(s1)CCC2	-47	-14	-25	-2	-13	9	x	x	x
CC(=O)Nc1nnc(S(=O)(=O)N2CCN(c3ccc(Cl)cc3[N+](=O)[O-])CC2)s1	-11	2	-6	-4	-3	14	x	x	x
CCCCC1CCC(C(=O)N(CC(C)C)c2c(N)n(CCCC)c(=O)[nH]c2=O)CC1 (stereo not given)	-2	-8	1	1	30	46	x	x	x
CC(=O)NS(=O)(=O)c1ccc(NC(=S)NC(=O)C(C)C)cc1	93*	-12	0	-10	1	10	31	5	-14
COc1ccccc1N(C(=O)c1snc(C(N)=O)c1N)C(C(=O)NCc1ccccc1)c1ccc(O)cc1 (stereo not given)	1	10	-2	x	x	-2	x	x	x
O=C(c1ccc(NC2=NC3CS(=O)(=O)CC3S2)cc1)N1CCN(c2ccc([N+](=O)[O-])cc2)CC1 (stereo not given)	-16	-5	-2	0	-4	2	x	x	x
CC1(C)C[C@@H]1C(=O)N/C(=C\CCCCSC[C@H](N)C(=O)O)C(=O)O	-1	-7	-1	5	-6	-18	x	x	x
CC1Cc2cc(S(=O)(=O)N3CCN(c4ccc(Cl)cc4)CC3)ccc2N1C(=O)C1CC1 (stereo not given)	-11	-17	29	30	-22	16	x	x	x
CCCCN(C(=O)CSCC(=O)Nc1ccc(OC)cc1)c1c(N)n(Cc2ccccc2)c(=O)[nH]c1=O	2	12	7	x	-12	19	x	x	x
CCC1CCCCN1C(=O)c1ccc([N+](=O)[O-])o1 (stereo not given)	15	15	-5	-3	1	7	x	x	x
CCOC(=O)c1c(C)[nH]c(C(=O)Cn2nnc(-c3ccc(Cl)cc3)n2)c1C	56*	9	-18	6	4	32	12	13	-11
COc1ccc(S(=O)(=O)N(C)CC(=O)Nc2ccccc2OC)cc1	3	4	-20	-4	2	2	x	x	x
CC(C)(C)n1ncc2c(=O)n(Cc3cccc(Cn4cnc5c(cnn5C(C)(C)C)c4=O)c3F)cnc21	77*	-1	-2	87*	x	36	78*	38*	18
COc1cc(CN2CCNC(=O)C2CC(=O)N2CCCN(C(C)=O)CC2)cc(OC)c1 (stereo not given)	2	3	12	-4	0	26	x	x	x
Cc1ccccc1CNCc1ccc2c(c1)OCO2	51	9	0	x	x	-14	27	4	1
S=C(Nc1ccccc1)Nc1ccc(OCc2ccc(Cl)cc2Cl)cc1	58*	4	-2	2	x	23	68*	29*	103*
CCc1nc2ccc(C(=O)NCCCN3CCN(c4ccccc4F)CC3)cc2nc1CC	55	5	-2	3	-4	11	18	27*	-42
COc1ccc(C(O)C(CN2CCOCC2)c2ccccc2)cc1F (stereo not given)	6	-22	-4	x	-8	-14	x	x	x
CCN(CCn1cccn1)C(=O)c1cc(COc2cc(C)ccc2C)on1	-108	-133	-121	-1	-2	-94	x	x	x
Cc1ccc(S(=O)(=O)N2CCCCC2)cc1C(=O)NCCCN1CCOCC1	6	4	3	1	-1	14	x	x	x
CC(=O)c1ccc(N2CCN(c3ncccn3)CC2)cc1	-12	-57	-48	5	-12	-21	x	x	x
